The whole screen tested about 200,000 compounds, of which about 18,000 (9%) were called active. For the sample, actives were picked, then their nearest neighbours and some compounds at random. Unmarked numbers belong to inactive results. Cut-off read from the data, not from the text of the source: active = inhibition above about 50%; inactive = the rest.

A short description of the assay: antileishmanial activity against promastigotes – primary screen (AID 1063).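 Note: promastigotes grown with compound for 44 hours at 28 °C.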 The settings on record: Leishmania major promastigotes, resazurin fluorescence viability; at 10 µM; stronger effect = higher value. Background: Resazurin is reduced to fluorescent resorufin, in cell work by metabolically active cells.
`CC(=O)C1(C)N(O)C(C)(C)C(c2cccs2)=[N+]1[O-]` (stereo unspecified): the inhibition (in general, the change of the read-out against control, counted positive when it falls) is -4.97%. Then `CC(C)C(=O)Nc1cccc(NC(=O)c2ccc([N+](=O)[O-])cc2Cl)c1`, with 6.59%; and `Cc1ccsc1/C=N/n1c(=S)[nH]nc(C)c1=O`, with 99% (active); and `CN(CC(=O)N1CCN(c2ccccc2)CC1)S(=O)(=O)c1cccs1`, with -7.19%. For `CCCCn1c(CCCNC(=O)CC)nc2ccccc21`, the inhibition was 12.4%.

Regarding `COc1ccccc1N1CCN(C(=O)c2c(-c3c(Cl)cccc3Cl)noc2C)CC1`, the inhibition is 98.5% (active). For the compound `O=C(NN=C1CCC(=NNC(=O)c2cccnc2)CC1)c1cccnc1`, the inhibition is -9.82%. As to `COc1cccc(-n2c(SCC(=O)c3c[nH]c4ccccc34)nc3ccccc3c2=O)c1`, the inhibition is 92.9% (active). As for `CNC(=O)C(=O)N/N=C/c1ccccn1`, the figure is -7.18%; as for `Cc1ccc(SCCC(=O)OCC(=O)Nc2ncc(Cl)cc2Cl)cc1`, -4.94%. For `CCNS(=O)(=O)c1ccc(NC(=O)c2cncc(Br)c2)cc1`, the inhibition is 50.3% (active). As for `COc1cc(OC)cc(-c2nc3ccccc3c(=O)n2NC(=O)c2cccnc2Cl)c1`, the inhibition was 46.3%. As for `COc1cc(CN2CCNC(=O)C2CC(=O)NCCc2ncccc2C)cc(OC)c1` (stereo unspecified), the figure is -4.29%; as for `O=C(COC(=O)c1cc2c(s1)CCCC2)NCc1ccccc1Cl`, -8.28%; as for `CCOc1ccc(Nc2oc(Cc3ccccc3)nc2C#N)cc1`, 99.7% (active). In the case of `Cc1ccc(-c2noc(CN3CCN(Cc4ccccc4)CC3)n2)cc1`, the inhibition was 52.1% (active). As to `CN1/C(=C\C=C2\N=C(c3ccc(F)cc3)OC2=O)C(C)(C)c2ccccc21`, the inhibition was 63.4% (active). Turning to `COc1ccc(-c2cc(C)nc3nc(N)nn23)cc1`, the inhibition is 0.56%. For `CCOc1ccc(C(C)C)cc1S(=O)(=O)n1nc(C)cc1C`, the inhibition was 0.47%. Take `Cc1ccccc1-c1nc(C#N)c(NCc2ccco2)o1`: the inhibition was -3.77%. With `COCCNC(=O)C(c1ccc(O)cc1)N(C(=O)CCC(=O)Nc1nccs1)c1ccc(C)cc1` (stereo unspecified), the inhibition was -10.6%. On to `CCOC(=O)c1[nH]ncc1CN1CCCC(C(=O)c2ccc(OC)cc2C)C1` (stereo unspecified), for which the inhibition was 1.77%.

On to `CC(C)(C)NC(=O)NC(=O)COC(=O)Cc1ccc(Cl)cc1Cl`, for which the inhibition is -4.1%. In the case of `CCn1c(CNS(=O)(=O)c2ccc(Cl)cc2)n[nH]c1=S`, the inhibition was -0.27%. Take `Cc1ccc(S(=O)(=O)Nc2nc3ccccc3s2)cc1[N+](=O)[O-]`: the inhibition was -8.33%.

On to `CCN(CC)CCNc1ccc(Cl)cc1[N+](=O)[O-]`, for which the inhibition is 52.1% (active). As for `COc1ccc(N2CCN(C(=O)/C(C#N)=C/c3ccccc3)CC2)cc1`, the figure is 6.39%; as for `CC1CCCC(C)N1CCCNC(=O)c1cc2c(=O)n(C)c3ccccc3c2n1C` (stereo unspecified), 8.51%; as for `O=C1NC(c2ccc(-c3ccccc3[N+](=O)[O-])o2)C(C(=O)c2ccc(Cl)cc2)C(O)(C(F)(F)F)N1` (stereo unspecified), 57.7% (active).

With `CCC(=O)/C(=C(/O)c1ccccc1)c1nc2ccccc2[nH]1`, the inhibition is -5.9%. In the case of `COc1ccc(-c2nc3cc([N+](=O)[O-])ccc3o2)cc1OC`, the inhibition was -4.49%. With `Cc1ccc(-c2cc(C(F)(F)F)n3nc(C(=O)N4CCCC4)cc3n2)cc1`, the inhibition was 2.83%.

For the compound `CC(=O)c1cnc(-c2ccccc2)s1`, the inhibition was -5.94%. For the compound `Clc1ccc(-c2nnc(-c3ccccc3)nc2N2CCSCC2)cc1`, the inhibition was 58.6% (active). For the compound `Cc1nc2cc(NCc3cccs3)ccc2n1C`, the inhibition was 9.59%. For `C/C=C/c1ccc(OCC(O)CN2CCCCCCC2)c(OC)c1` (stereo unspecified), the inhibition was -0.01%.

`O=Cc1ccc(Oc2cccc(C(F)(F)F)c2)nc1`: the inhibition was 6.6%. As for `O=C(Nc1cccc(Cl)c1)c1cc([N+](=O)[O-])ccc1N1CCN(CCO)CC1`, the figure is 0.91%; as for `OC(COc1cccc2ccccc12)CN1CCN(c2ccccn2)CC1` (stereo unspecified), -1.28%; as for `Cn1c(C(=O)NCCCN2CCCCC2)cc2sccc21`, 74.1% (active). On to `O=C(Cn1c(-c2cscn2)nc2ccccc21)Nc1ccc(Cl)cc1`, for which the inhibition was 16.4%. On to `O=C(CC1CCCCC1)NCc1ccc(F)cc1`, for which the inhibition was -12.7%.

Turning to `CCCCSc1nc2ccccc2[nH]1`, the inhibition is -4.2%. For `Cc1cc(OCCN2CCCC2)cc(C(C)C)c1`, the inhibition is 92.5% (active). Take `O=C(Cc1ccc(Cl)c(Cl)c1)Nc1ccc(SC(F)F)cc1`: the inhibition was 4.28%. In the case of `CCCCOC(=O)CCCc1ccc([N+](=O)[O-])cc1[N+](=O)[O-]`, the inhibition is 0.48%. `S=C(NCCc1ccccc1)N1CCCCC1`: the inhibition was -2.11%. `Cc1nc(SCc2ccc(F)cc2)c([N+](=O)[O-])[nH]1`: the inhibition was -7.82%. For the compound `CCCCC1N2CC3([N+](=O)[O-])CN1CC([N+](=O)[O-])(C2)C3(C)C` (stereo unspecified), the inhibition was -3.35%. Regarding `OCC1(Cc2ccccc2)CCN(Cc2cc3ccccc3o2)CC1`, the inhibition was 84.5% (active). As for `C=CCNc1nc(Nc2ccc(Cl)cc2)nc(OC)n1`, the inhibition is 41.2%. Regarding `O=C(Nc1ccc(C(=O)O)cc1)/C(=C/c1ccc([N+](=O)[O-])cc1)NC(=O)c1ccccc1`, the inhibition is -2.56%. With `Cc1cc(C)nc(Nc2cc([N+](=O)[O-])ccc2C)n1`, the inhibition is 2.27%. Then `CCc1cc2c(=O)c(-c3ccc(F)cc3)c(C(F)(F)F)oc2cc1OCC(=O)O`, with 0.79%; and `CC1=C/C(=N\OS(=O)(=O)c2ccccc2)C=CC1=O`, with 100% (active). As for `Cc1ccc(-c2nn(-c3ccccc3)cc2/C=N/NC(=O)c2ccc3c(c2)OCO3)cc1`, the inhibition was 8.23%. In the case of `O=c1oc(-c2ccco2)nc2sc3c(c12)CCCCC3`, the inhibition is -6.27%. Then `COc1ccccc1CNCc1cccs1`, with 7.82%; and `CC(C)C(c1nnnn1C(C)(C)C)N1CCN(Cc2cccnc2)CC1` (stereo unspecified), with -1.86%. In the case of `Cn1c(CCC(=O)Nc2ccccc2F)nnc1SCC(=O)Nc1ccccc1Cl`, the inhibition is 2.13%. As for `CCN1/C(=C\c2ccc3ccccc3[n+]2CC)Sc2cc(C)ccc21`, the figure is 101% (active).

`CC(=O)c1c(C)[nH]c(C(=O)OCC(=O)NCCC(C)C)c1C`: the inhibition is 3.75%.

`O=C(C1CCN(C2CCN(Cc3cccc4c3OCO4)CC2)CC1)N1CCOCC1`: the inhibition was 76.2% (active).

Turning to `O=C(Cn1cc(/C=N/NC(=O)c2cccc(C(F)(F)F)c2)c2ccccc21)Nc1ccc(F)cc1`, the inhibition is 6.06%. For `C/C(CCc1ccccc1)=N\NC(=O)c1ccc(CN2CCOCC2)cc1`, the inhibition is -3.42%. Take `COc1ccc(Sc2nc(-c3ccccc3)ncc2OC)cc1`: the inhibition was -4.44%. For the compound `O=C(Nc1nc2ccc(S(=O)(=O)N3CCCC3)cc2s1)C1CCCO1` (stereo unspecified), the inhibition is 2.48%.

On to `Fc1ccc(N2CCN(Cc3cnc(Oc4ccc(Br)cc4)s3)CC2)cc1`, for which the inhibition was -8.09%.

For `O=C(CN(c1cccc(Cl)c1)S(=O)(=O)c1ccccc1)NN=C1CCCC1`, the inhibition is 12.4%. Then `O=C(O)c1cccc(NC(=S)N/N=C/c2c[nH]c3ccccc23)c1`, with -4.34%; and `c1coc(CNc2ncnc3ccccc23)c1`, with 32.3%. On to `COc1ccc(OC)c(S(=O)(=O)Nc2cccc(-c3ccc4nncn4n3)c2)c1`, for which the inhibition is -2.67%. In the case of `Cc1ccc2c(Cl)c(C(=O)NCCCn3ccnc3)sc2c1`, the inhibition was 99.3% (active). Turning to `CN(C(=O)COc1ccccc1)c1nnc(-c2ccncc2)s1`, the inhibition is -4.81%. For the compound `COc1cc(OC)c(/C=N/NC(=O)c2ccc([N+](=O)[O-])cc2)cc1Br`, the inhibition is -7.92%. `CC(=O)C1C(c2ccc(Cl)cc2)c2c(n[nH]c2C)CC1(C)O` (stereo unspecified): the inhibition was -0.37%. On to `CC(C)(C)C(=O)Cn1c(NCCO)nc2ccccc21`, for which the inhibition was -7.58%. Then `Nc1nc(SCC(=O)N2CCN(S(=O)(=O)c3ccc(Cl)cc3)CC2)n[nH]1`, with -1.03%; and `Cc1cc(C)nc(N2CCC(C(=O)Nc3ccc4c(c3)OCCO4)CC2)n1`, with -3.98%; and `O=C(CSc1ccccc1F)NC1CCS(=O)(=O)C1` (stereo unspecified), with 1.43%. With `O=c1[nH]c(CCl)nc2cc(-c3ccc(Cl)cc3)sc12`, the inhibition is 96.9% (active). As for `OC(COCC1COc2ccccc2O1)CN1CCN(c2ccc(F)cc2)CC1` (stereo unspecified), the figure is 12%; as for `O=C1CCCC2=C1C(c1cccs1)CC(=O)N2c1ccc(F)cc1` (stereo unspecified), 4.07%. As for `Cc1cc(N2CCN(Cc3ccc4c(c3)OCO4)CC2)n2ncnc2n1`, the figure is 12.7%; as for `O=C(NC1CCCCC1)n1c(=O)oc2cc(S(=O)(=O)N3CCCCC3)ccc21`, 2.93%; as for `Cc1c(Cl)c([N+](=O)[O-])nn1Cc1ccc(C(=O)N/N=C\c2cc(Cl)ccc2O)o1`, 100% (active). On to `COCC(C)NC(=O)CSc1nc2nn(-c3ccccc3)c(=O)c-2c2n1CCCCC2` (stereo unspecified), for which the inhibition was 34.5%. As for `O=C(CSc1ccc([N+](=O)[O-])cn1)Nc1ccc(N2CCOCC2)c(Cl)c1`, the inhibition is 8.08%. As for `COc1ccc(CC2(CO)CCN(Cc3cnn(C)c3)CC2)cc1`, the figure is 91.4% (active); as for `OC1CCCN(c2ncnc3c2nnn3Cc2c(F)cccc2Cl)C1` (stereo unspecified), -5.48%; as for `COc1cc(SC)ccc1C(=O)NCCOc1ccccc1Cl`, 1.79%. For `Cc1ccc2nc(COc3ccc(N(C)S(=O)(=O)c4ccccc4)cc3)cc(=O)n2c1`, the inhibition is -0.08%. Consider `c1ccc2[nH]c(-c3nc4ccccc4[nH]3)nc2c1`, for which the inhibition was 33.9%.

In the case of `CCOC(=O)Cc1ncccc1C(=O)Nc1ccc(OC)cc1`, the inhibition was -2.87%. On to `O=C1/C(=C\c2ccsc2)NC(=S)N1c1ccccc1`, for which the inhibition is -4.28%.

On to `CCOC(=O)C1=NOC(Cn2cc(C(C)=O)c(=O)[nH]c2=O)C1` (stereo unspecified), for which the inhibition was 1.88%.

The values are drawn from PubChem BioAssay AID1063 (University of Pittsburgh Molecular Library Screening Center, 2008).
